Among all 2,300 compounds or so, about 330 (14%) showed activity. The list is a sample of the results. A number with no mark means an inactive call.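 Rule for the calls: active = median modified Z-score above 1.96; inactive = 1.96 or below.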
Each compound was assayed on HepG2 Srxn1-GFP reporter cells (+30 nM CDDO-Me) (assay: Srxn1-GFP intensity median modified Z-score relative to plate median; higher = stronger NRF2 / oxidative stress reporter activation, active = hit call of the paper). Settings: 10 µM; exposure time: 24h.
Procedure, shortened: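 Values give the median, over replicates, of the modified Z-score of GFP intensity on each plate. HepG2 Srxn1-GFP BAC reporter cells were co-treated for 24 h with an NRF2 activator at 30 nM and compound at 10 μM (≤0.1% DMSO) in three replicate plates, then analysed per cell for cytoplasmic GFP on confocal images with at least 100 cells. Scaling used 1.4826 × median absolute deviation.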

SMILES | Srxn1-GFP intensity median modified Z-score
CC1O[C@@H](Oc2c(-c3ccc(O)c(O)c3)oc3cc(O)cc(O)c3c2=O)[C@H](O)[C@H](O)[C@H]1O (some centres not stated) [euspeclibcmpd1694] | -0.35
CC(C)=c1nc(N(C)S(C)(=O)=O)nc(-c2ccc(F)cc2)c1=CC[C@@H](O)C[C@@H](O)CC(=O)O [euspeclibcmpd2132] | 0.158
CCC(=O)O[C@H]1[C@H](O[C@@H]2[C@@H](C)[C@H](O[C@H]3C[C@@](C)(OC)[C@@H](O)[C@H](C)O3)C(C)C(=O)O[C@H](CC)[C@@](C)(O)[C@H](O)C(C)C(=O)C(C)C[C@@]2(C)O)O[C@H](C)C[C@@H]1N(C)C (some centres not stated) [euspeclibcmpd411] | 0.128
CC1=C(C(=O)O)N2C(=O)[C@@H](NC(=O)C(N)c3ccc(O)cc3)[C@H]2SC1 (some centres not stated) [euspeclibcmpd47] | 0.774
CC(=O)OCC(=O)[C@@]1(O)CCC2C3CC=C4CC(=O)C=CC4(C)C3[C@@H](O)C[C@@]21C (some centres not stated) [euspeclibcmpd242] | -0.458
Oc1c(C2=CC[C@@H](c3ccc(Cl)cc3)CC2)c(O)c2ccccc2c1O [euspeclibcmpd664] | 37.9 (active)
CC(C)C(NC(=O)[C@H](CC(=O)O)NC(=O)[C@H](CCCCN)NC(=O)[C@@H](N)CCCN=C(N)N)C(=O)N[C@@H](Cc1ccc(O)cc1)C(=O)O (stereo partly drawn) [euspeclibcmpd1282] | -0.1
C[C@H]1O[C@H](O[C@H]2[C@H](O)[C@@H](O)[C@@H](O[C@H]3[C@H](O)[C@@H](O)C(O)O[C@@H]3CO)O[C@@H]2CO)[C@H](O)[C@@H](O)[C@@H]1N[C@H]1C=C(CO)[C@@H](O)[C@H](O)[C@H]1O (stereo partly drawn) [euspeclibcmpd430] | -0.321
COc1ccc(C)cc1CN1CCN(C(c2ccc(F)cc2)c2ccc(F)cc2)CC1 | 1.38
CCCc1nc(C(C)(C)O)c(C(=O)OCc2oc(=O)oc2C)n1Cc1ccc(-c2ccccc2-c2nn[nH]n2)cc1 [euspeclibcmpd716] | -0.529
CN1N=C(C(=O)NC2(C)CCS(=O)(=O)C2)CCC1=O (configuration not stated) | 1.37
CCn1c(O)c(-c2ccccc2)[nH]c1=O [euspeclibcmpd780] | -0.504
Cc1n[nH]c(=NS(=O)(=O)c2ccc(N)cc2)s1 [euspeclibcmpd277] | -0.64
O=C1CC(=O)c2c(c(O)c3ccccc3c2O)C1=O [euspeclibcmpd1727] | 8.98 (active)
COc1ccc2c(c1)OCC(Cc1ccc(OC)c(OC(C)=O)c1)C2=O (configuration not stated) [euspeclibcmpd1962] | 1.39
Cc1cc(O)c2c(O)c3c(O)cccc3cc2c1 [euspeclibcmpd2068] | 2.58 (active)
COCC1(C)NC(=O)N(CCC(=O)Nc2cc(C)on2)C1=O (configuration not stated) | 1.16
O=C(O)[C@H](O)[C@@H](O)[C@H](O)[C@H](O)CO [euspeclibcmpd2450] | 0.571
O=C(O)C=Cc1ccc(O)c(O)c1 [euspeclibcmpd1336] | -0.408
O=c1c(O)c(-c2ccc(O)cc2O)oc2cc(O)cc(O)c12 [euspeclibcmpd1432] | -0.493
Cc1cccc(N(C)C(=S)Oc2ccc3ccccc3c2)c1 [euspeclibcmpd299] | 8.23 (active)
O=C(N[C@@H](CO)[C@H](O)c1ccc([N+](=O)[O-])cc1)C(Cl)Cl [euspeclibcmpd53] | -0.347
CN(C)c1cc(NC(=O)CNC(C)(C)C)c(O)c2c1C[C@H]1C[C@H]3[C@H](N(C)C)C(=O)C(C(N)=O)C(=O)[C@@]3(O)C(=O)C1C2=O (some centres not stated) [euspeclibcmpd1297] | -0.316

SMILES | Srxn1-GFP intensity median modified Z-score
Cn1nnnc1SC=C1CSC2C(NC(=O)C(O)c3ccccc3)C(=O)N2C1C(=O)O (configuration not stated) [euspeclibcmpd2229] | -0.103
CCCCCN=C(N)NN=Cc1c[nH]c2ccc(OC)cc12 [euspeclibcmpd723] | -0.285
COC(=O)N=c1[nH]c2ccc(C(=O)c3ccc(F)cc3)cc2[nH]1 [euspeclibcmpd2318] | 8.09 (active)
O=C(O)C1=C(CSc2nnnn2CS(=O)(=O)O)CSC2C(NC(=O)C(O)c3ccccc3)C(=O)N12 (configuration not stated) [euspeclibcmpd2255] | 0.114
CC1(C)SC2C(NC(=O)C(N)c3ccc(O)cc3)C(=O)N2[C@H]1C(=O)O (stereo partly drawn) [euspeclibcmpd23] | -0.305
COc1cc(OC)c(C(=O)CCCN2CCCC2)c(OC)c1 [euspeclibcmpd1235] | -0.587
COc1ccc(-c2oc3ccccc3c(=O)c2OC)cc1 [euspeclibcmpd1341] | 0.287
O=c1[nH]cnc2[nH]ncc12 [euspeclibcmpd15] | 0.378
COc1ccc2c(c1)c(CC(=O)Nc1nccs1)c(C)n2C(=O)c1ccc(Cl)cc1 | 1.66
C=CCSCC(N)C(=O)O (configuration not stated) [euspeclibcmpd1339] | -0.44
CN1CCN(C(=O)Oc2c3nccnc3c(O)n2-c2ccc(Cl)cn2)CC1 [euspeclibcmpd2130] | -0.245
C[C@H](CCC(=O)O)[C@H]1CCC2C3C(CC[C@@]21C)[C@@]1(C)CC[C@@H](O)C[C@H]1C[C@@H]3O (some centres not stated) [euspeclibcmpd2109] | -0.352
C[n+]1cccc(C(=O)O)c1 [euspeclibcmpd1706] | -0.33
CC(C)/N=c1\cc2n(-c3ccc(Cl)cc3)c3ccccc3[nH]c-2cc1=Nc1ccc(Cl)cc1 [euspeclibcmpd891] | 7.89 (active)
O=C1OC(CN2CCOCC2)CN1/N=C/c1ccc([N+](=O)[O-])o1 (configuration not stated) [euspeclibcmpd1273] | 0.605
CC(C)[N+]1(C)C2CC[C@H]1C[C@@H](OC(=O)C(CO)c1ccccc1)C2 (some centres not stated) [euspeclibcmpd162] | 0.508
C[C@H]1[C@H](C)CC[C@]2(C(=O)O)CC[C@]3(C)C(=CCC4[C@@]5(C)C[C@@H](O)[C@H](O)[C@@](C)(CO)C5[C@H](O)C[C@]43C)[C@H]12 (stereo partly drawn) [euspeclibcmpd1692] | -0.252
O=C1C=CC(=C(c2ccc(O)cc2)c2ccc(O)cc2)C=C1 [euspeclibcmpd1770] | 19.5 (active)
Oc1c(I)cc(Cl)c2cccnc12 | 1.31
CCCCCCCCCCCCCCCC[N+](C)(C)C [euspeclibcmpd1124] | 7.69 (active)
CCC(N)C12CC3CC(CC(C3)C1)C2 (configuration not stated) | 0.333
CCCCOc1cc(C(=O)NCCN(CC)CC)c2ccccc2n1 [euspeclibcmpd89] | 0.582
CCCCOc1ccc(C(=O)CCN2CCCCC2)cc1 [euspeclibcmpd107] | 3.53 (active)

SMILES | Srxn1-GFP intensity median modified Z-score
CC1(C)C2CC[C@@]3(C)C4=C(CC(=O)C3[C@@]2(C)CC[C@@H]1O[C@@H]1OC(C(=O)O)[C@@H](O[C@@H]2OC(C(=O)O)[C@@H](O)[C@H](O)[C@H]2O)[C@H](O)[C@H]1O)C1C[C@@](C)(C(=O)O)CC[C@]1(C)CC4 (some centres not stated) [euspeclibcmpd1807] | -0.547
O=C(/C=C/c1ccccc1)c1ccc(O[C@@H]2O[C@H](CO)[C@@H](O)[C@H](O)[C@H]2O)cc1O [euspeclibcmpd1690] | -0.0185
Cc1cc(C)c2c(=O)c3c(oc2c1)C(=O)N(Cc1ccc(F)cc1)C3c1cccc(O)c1 (configuration not stated) | 1.43
Oc1c(I)cc(Cl)c2cccnc12 [euspeclibcmpd705] | 2.87 (active)
Cc1cc(O)c2c(c1)C(=O)c1cc(O)cc(O)c1C2=O [euspeclibcmpd1604] | 0.573
COC(=O)C[C@H]1C(C)(C)[C@@H](OC(C)=O)C2CC3C4CC(=O)O[C@@H](c5ccoc5)[C@]4(C)CCC3[C@@]1(C)C2=O (some centres not stated) [euspeclibcmpd1596] | 1.31
NC(C(=O)NC1C(=O)N2C(C(=O)O)=C(Cl)CSC12)c1ccccc1 (configuration not stated) [euspeclibcmpd343] | -0.608
CC(=O)Oc1ccccc1C(=O)O [euspeclibcmpd28] | 61 (active)
CC(=O)Nc1ccc(OC(C)=O)cc1 [euspeclibcmpd1187] | -0.386
C[C@]12C=CC(=O)CC1=CCC1C3C[C@@H](O)[C@](O)(C(=O)CO)[C@@]3(C)C[C@H](O)[C@@]12F (some centres not stated) [euspeclibcmpd302] | -0.809
COc1ccc2c(c1OC)C(=O)O[C@H]2[C@H]1c2c(cc3c(c2OC)OCO3)CCN1C [euspeclibcmpd216] | 0.635
CCCCCCCCCCCCC[N+](C)(C)Cc1ccccc1 [euspeclibcmpd590] | 3.29 (active)
O=C(Cc1c[nH]c2ccccc12)NCCc1c[nH]c2ccccc12 | 1.76
CCOC(=O)CCCCCCCCCCCCC1C=CCC1 (configuration not stated) [euspeclibcmpd2000] | -0.411
COc1ccc2c(=O)ccoc2c1 [euspeclibcmpd1397] | 0.575
CCc1cccc2c(C(=O)COC(=O)c3c4c(nc5ccccc35)CCC(C(C)(C)C)C4)c[nH]c12 (configuration not stated) | 1.73
CCc1cc(Cl)c(OC)c(C(=O)NCC2CCCN2CC)c1O (stereo not drawn) [euspeclibcmpd333] | 0.457
Nc1ccc(S(=O)(=O)N=c2cccc[nH]2)cc1 [euspeclibcmpd279] | -0.029
CCc1oc2ccccc2c1C(=O)c1cc(Br)c(O)c(Br)c1 [euspeclibcmpd888] | 2.7 (active)
O=C1OC(c2ccc(O)cc2)(c2ccc(O)cc2)c2ccccc21 [euspeclibcmpd234] | 1.62
O=C(O)c1ccccc1 [euspeclibcmpd2047] | 0.122

Source: the supplement of paper PMC10498489
